PubChem BioAssay (NCATS)
Results filed as inconclusive are left out. The source made the active and inactive calls. The call rests on the fitted dose curve; in most records, active means well fitted inhibition curve with a large enough effect; inconclusive means small, poorly fitted or top-dose-only effect; inactive means flat fitted curve, though single readings scatter.

How the values were obtained:
Assay in all cases: qHTS profiling for inhibitors of Plasmodium falciparum proliferation (AID 504749); further: nearly all actives have a fitted effect of over 60% in size
Details in all cases: P. falciparum in erythrocytes, SYBR Green DNA, 72 h; series mostly up to 28.7 µM
3D7 = test system: 3D7
In short: (§1)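 SYBR Green fluorescence (ex 485 nm, em 535 nm) reports parasite DNA after 72 h compound exposure of infected red cells at 0.3% parasitemia, 2.5% hematocrit; signal normalized to 0.29 uM artemisinin and vehicle wells.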

CP185 = test system: CP185
In short: as §1

CP192 = test system: CP192
In short: as §1

CP194 = test system: CP194
In short: as §1

CP201 = test system: CP201
In short: as §1

CP238 = test system: CP238
In short: as §1

CP247 = test system: CP247
In short: as §1

CP262 = test system: CP262
In short: as §1

CP265 = test system: CP265
In short: as §1

CP268 = test system: CP268
In short: as §1

CP269 = test system: CP269
In short: as §1

CP286 = test system: CP286
In short: as §1

CP305 = test system: CP305
In short: as §1

CP315 = test system: CP315
In short: as §1

CP325 = test system: CP325
In short: as §1

CP329 = test system: CP329
In short: as §1

DIV30 = test system: DIV30
In short: as §1

FAB9 = test system: FAB9
In short: as §1

PC15 = test system: PC15
In short: as §1

PC49 = test system: PC49
In short: as §1

Measured: Potency

CN1[C@H]2CC(OC(=O)[C@H](CO)c3ccccc3)C[C@H]1[C@H]1O[C@H]12 (stereo not given in full)
inactive: all assays above
